According to PubChem BioAssay AID1159580 (chemical genetic matrix, 2015):
In all, about 5,500 compounds went through this assay and about 2,000 (36%) were called active. Another 18% or so got no clear call; they are omitted. No stated cut-off is given here; in the data, active means normalized growth mostly below about 0.91 (no sharp cut-off); inconclusive means no clear call, values can overlap the other calls; inactive means mostly above about 0.92. This is one part of the list.

Test: chemical genetic growth profiling, strain panel (AID 1159580);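 further: tested at 20 µM; growth read once vehicle control cultures reached saturation at 30 °C; 1 = growth at the plate median or of vehicle wells; lower values mean less growth of the strain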
Conditions: growth OD
[1] = S. cerevisiae deletion strains, locus YDL101C, strain DUN1, hits give low values
[2] = S. cerevisiae deletion strains, locus YHR030C, strain SLT2, hits give low values

Measured: normalized growth

O=C(NC(=O)c1c(F)cccc1Cl)OCc1ccc(Cl)cc1Cl
active: [2] 0.63 | S. cerevisiae deletion strains, locus YLR113W, strain HOG1, hits give low values 0.71 | S. cerevisiae deletion strains, locus YPL256C, strain CLN2, hits give low values 0.711
inactive: S. cerevisiae deletion strains, locus YAR019C, strain CDC15, hits give low values 0.987 | S. cerevisiae deletion strains, locus YBL105C, strain PKC1, hits give low values 0.981 | S. cerevisiae deletion strains, locus YBR135W, strain CKS1, hits give low values 0.975 | S. cerevisiae deletion strains, locus YBR136W, strain MEC1, hits give low values 0.984 | S. cerevisiae deletion strains, locus YBR160W, strain CDC28, hits give low values 0.976 | S. cerevisiae deletion strains, locus YDL017W, strain CDC7, hits give low values 0.99 | S. cerevisiae deletion strains, locus YDL028C, strain MPS1, hits give low values 0.978 | [1] 0.989 | S. cerevisiae deletion strains, locus YDL108W, strain KIN28, hits give low values 0.976 | S. cerevisiae deletion strains, locus YDL132W, strain cdc53, hits give low values 0.984 | S. cerevisiae deletion strains, locus YDL214C, strain PRR2, hits give low values 0.879 | S. cerevisiae deletion strains, locus YDR052C, strain DBF4, hits give low values 0.978 | S. cerevisiae deletion strains, locus YDR054C, strain cdc34, hits give low values 0.979 | S. cerevisiae deletion strains, locus YDR226W, strain ADK1, hits give low values 0.983 | S. cerevisiae deletion strains, locus YDR477W, strain SNF1, hits give low values 0.915 | S. cerevisiae deletion strains, locus YER123W, strain YCK3, hits give low values 0.848 | S. cerevisiae deletion strains, locus YER133W, strain GLC7, hits give low values 0.893 | S. cerevisiae deletion strains, locus YFL009W, strain cdc4, hits give low values 0.985 | S. cerevisiae deletion strains, locus YFL029C, strain CAK1, hits give low values 0.987 | S. cerevisiae deletion strains, locus YFR003C, strain YPI1, hits give low values 0.98 | S. cerevisiae deletion strains, locus YFR019W, strain FAB1, hits give low values 0.941 | S. cerevisiae deletion strains, locus YFR028C, strain CDC14, hits give low values 0.988 | S. cerevisiae deletion strains, locus YGR040W, strain KSS1, hits give low values 0.9 | S. cerevisiae deletion strains, locus YGR052W, strain FMP48, hits give low values 0.9 | S. cerevisiae deletion strains, locus YGR092W, strain DBF2, hits give low values 0.831 | S. cerevisiae deletion strains, locus YHR079C, strain IRE1, hits give low values 0.873 | S. cerevisiae deletion strains, locus YHR082C, strain KSP1, hits give low values 0.95 | S. cerevisiae deletion strains, locus YHR205W, strain SCH9, hits give low values 0.731 | S. cerevisiae deletion strains, locus YIL147C, strain SLN1, hits give low values 0.986 | S. cerevisiae deletion strains, locus YJL095W, strain BCK1, hits give low values 0.845 | S. cerevisiae deletion strains, locus YJL128C, strain PBS2, hits give low values 0.927 | S. cerevisiae deletion strains, locus YJL157C, strain FAR1, hits give low values 0.878 | S. cerevisiae deletion strains, locus YJR016C, strain ILV3, hits give low values 0.974 | S. cerevisiae deletion strains, locus YJR066W, strain TOR1 (second series), hits give low values 0.869 | S. cerevisiae deletion strains, locus YJR066W, strain TOR1, hits give low values 0.884 | S. cerevisiae deletion strains, locus YKL048C, strain ELM1, hits give low values 0.905 | S. cerevisiae deletion strains, locus YKL067W, strain YNK1, hits give low values 0.9 | S. cerevisiae deletion strains, locus YKL101W, strain HSL1, hits give low values 0.863 | S. cerevisiae deletion strains, locus YKL193C, strain SDS22, hits give low values 0.985 | S. cerevisiae deletion strains, locus YKL203C, strain TOR2, hits give low values 0.914 | S. cerevisiae deletion strains, locus YLR133W, strain CKI1, hits give low values 0.876 | S. cerevisiae deletion strains, locus YLR403W, strain SFP1, hits give low values 0.854 | S. cerevisiae deletion strains, locus YML070W, strain DAK1, hits give low values 0.858 | S. cerevisiae deletion strains, locus YMR001C, strain CDC5, hits give low values 0.985 | S. cerevisiae deletion strains, locus YMR205C, strain PFK2 (second series), hits give low values 0.906 | S. cerevisiae deletion strains, locus YMR277W, strain FCP1, hits give low values 0.98 | S. cerevisiae deletion strains, locus YNL006W, strain LST8, hits give low values 0.983 | S. cerevisiae deletion strains, locus YNL020C, strain ARK1, hits give low values 0.818 | S. cerevisiae deletion strains, locus YNL161W, strain CBK1, hits give low values 0.974 | S. cerevisiae deletion strains, locus YNL183C, strain NPR1, hits give low values 0.875 | S. cerevisiae deletion strains, locus YNL207W, strain RIO2, hits give low values 0.966 | S. cerevisiae deletion strains, locus YNL222W, strain SSU72, hits give low values 0.978 | S. cerevisiae deletion strains, locus YNL307C, strain MCK1 (second series), hits give low values 0.828 | S. cerevisiae deletion strains, locus YOL078W, strain AVO1, hits give low values 0.983 | S. cerevisiae deletion strains, locus YOL136C, strain PFK27, hits give low values 0.851 | S. cerevisiae deletion strains, locus YOR061W, strain CKA2, hits give low values 0.899 | S. cerevisiae deletion strains, locus YOR119C, strain RIO1, hits give low values 0.961 | S. cerevisiae deletion strains, locus YOR231W, strain MKK1, hits give low values 0.835 | S. cerevisiae deletion strains, locus YOR329C, strain SCD5, hits give low values 0.978 | S. cerevisiae deletion strains, locus YPL031C, strain PHO85, hits give low values 0.887 | S. cerevisiae deletion strains, locus YPL153C, strain RAD53, hits give low values 0.914 | S. cerevisiae deletion strains, locus YPL204W, strain HRR25, hits give low values 0.867 | S. cerevisiae deletion strains, locus YPL209C, strain IPL1, hits give low values 0.979 | S. cerevisiae deletion strains, locus YPR025C, strain CCL1, hits give low values 0.976 | S. cerevisiae deletion strains, locus YPR106W, strain ISR1, hits give low values 0.966 | S. cerevisiae deletion strains, locus YPR111W, strain DBF20, hits give low values 0.949 | S. cerevisiae deletion strains, strain NNK1, hits give low values 0.977 | S. cerevisiae deletion strains, strain TSCII, hits give low values 0.979

Cc1onc(NC(=O)NC(=O)c2c(F)cccc2Cl)c1Br
inactive: S. cerevisiae deletion strains, locus YAL013W, strain DEP1, hits give low values 1 | S. cerevisiae deletion strains, locus YBR229C, strain ROT2, hits give low values 0.996 | S. cerevisiae deletion strains, locus YCL061C, strain MRC1, hits give low values 1.03 | [1] 1.04 | S. cerevisiae deletion strains, locus YDR150W, strain NUM1, hits give low values 1.01 | S. cerevisiae deletion strains, locus YEL061C, strain CIN8, hits give low values 0.973 | S. cerevisiae deletion strains, locus YGR078C, strain PAC10, hits give low values 1.01 | [2] 0.96 | S. cerevisiae deletion strains, locus YHR087W, strain rtc3, hits give low values 0.971 | S. cerevisiae deletion strains, locus YJR043C, strain POL32, hits give low values 1.01 | S. cerevisiae deletion strains, locus YJR075W, strain HOC1, hits give low values 1.01 | S. cerevisiae deletion strains, locus YLR039C, strain RIC1, hits give low values 1 | S. cerevisiae deletion strains, locus YLR058C, strain SHM2 (second series), hits give low values 1 | S. cerevisiae deletion strains, locus YLR085C, strain ARP6, hits give low values 0.986 | S. cerevisiae deletion strains, locus YLR262C, strain YPT6, hits give low values 0.988 | S. cerevisiae deletion strains, locus YML094W, strain GIM5, hits give low values 0.973 | S. cerevisiae deletion strains, locus YMR219W, strain ESC1, hits give low values 0.998 | S. cerevisiae deletion strains, locus YMR263W, strain SAP30, hits give low values 1.01 | S. cerevisiae deletion strains, locus YNL153C, strain GIM3, hits give low values 1.02 | S. cerevisiae deletion strains, locus YNL298W, strain CLA4 (second series), hits give low values 1.01 | S. cerevisiae deletion strains, locus YNL322C, strain KRE1, hits give low values 1 | S. cerevisiae deletion strains, locus YNR030W, strain Alg12, hits give low values 0.981 | S. cerevisiae deletion strains, locus YOL006C, strain TOP1, hits give low values 1 | S. cerevisiae deletion strains, locus YPL055C, strain LGE1, hits give low values 0.964 | S. cerevisiae deletion strains, locus YPL241C, strain CIN2, hits give low values 1 | S. cerevisiae deletion strains, locus YPR135W, strain CTF4, hits give low values 0.977 | S. cerevisiae strains, strain wild type, hits give low values 1
